Assay outcomes as filed in PubChem BioAssay.
A selection: hits, their analogues and other compounds. The true share with any hit is near 2.3%.
Pf Dd2 inh: P. falciparum Dd2 growth inhibition | SYBR Green, 72 h; active compounds read low | activity change, % at 10 µM | 2.3% of 94,000 active; in the data active = activity change below about -80%
C diff growth: blocks growth of Clostridium difficile; Clostridium difficile clinical isolate growth, OD600, 24 h; active compounds read low; growth activity, negative = inhibition, % at 16 µg/mL (by protocol); 0.25% of 86,000 active; AID 1259249;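 active = mean growth activity at or below -80% and every replicate also at or below -80%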;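 note: 0% = DMSO wells and -100% = levofloxacin 16 µg/mL wells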
* hit, by the source's call; · = no result shown; ! = not confirmed by another sample.

SMILES | Pf Dd2 inh | C diff growth
C[C@@H]1CCCCO[C@@H](CN(C)CC2CC2)[C@H](C)CN([C@@H](C)CO)C(=O)c2cc(NC(=O)c3ccccc3)ccc2O1 | -6.1 | -8.7
C[C@@H]1CN([C@H](C)CO)S(=O)(=O)c2ccc(C#Cc3ccccc3)cc2O[C@H]1CN(C)S(=O)(=O)c1cn(C)cn1 | -86.1* | -4.3
C/C=C/c1cnc2c(c1)C(=O)N([C@H](C)CO)C[C@@H](C)[C@@H](CN(C)C(=O)Nc1ccccc1F)O2 | -3.6 | -3.0
CC(=O)NCCCC[C@@H]1NC(=O)[C@@H]2C[C@H](C(=O)NCc3ccc(F)cc3)[C@H](c3ccc(O)cc3)N2C1=O | · | -1.1
C[C@@H]1CCCCO[C@@H](CN(C)S(=O)(=O)c2ccc(F)cc2)[C@H](C)CN([C@H](C)CO)C(=O)c2cc(NC(=O)Nc3cccc4ccccc34)ccc2O1 | -82.0* | -4.7
COCCNC(=O)C[C@@H]1C=C[C@H](NS(=O)(=O)c2ccc(C)cc2)[C@@H](CO)O1 | 4.2 | -6.2
C[C@@H]1CCCCO[C@H](CN(C)S(=O)(=O)c2cccs2)[C@H](C)CN([C@@H](C)CO)C(=O)c2cc(NC(=O)Nc3cccc4ccccc34)ccc2O1 | -54.3 | ·
O=C(C1CCCC1)N1C[C@@H]2N[C@H](C1)C2c1ccc(-c2cccc(F)c2)cc1 (some centres not stated) | -65.1 | 39.3
O=C(C1CCCCC1)N1CC(=O)N2[C@H](CO)[C@@H](c3ccc(C#CCc4ccccc4)cc3)[C@@H]2C1 | -83.4* | -4.5
C[C@@H]1CCCCO[C@@H](CN(C)C(=O)Nc2ccc(F)cc2)[C@H](C)CN([C@H](C)CO)C(=O)c2cc(NC(=O)NC3CCCCC3)ccc2O1 | -4.4 | -4.6
Cc1ccc(S(=O)(=O)N(C)C[C@H]2OCCCC[C@H](C)Oc3ccc(NC(=O)Nc4cccc5ccccc45)cc3C(=O)N([C@@H](C)CO)C[C@@H]2C)cc1 | -71.3 | -1.7
COc1ccc2c3c(n(C)c2c1)[C@H](CO)N(Cc1ccccc1F)CC31CCN(CC2CC2)CC1 | -89.6* | 3.6
Cc1cc(C(=O)Nc2cccc3c2O[C@@H](CN(C)Cc2ccc(C(=O)Nc4ccccc4N)cc2)[C@@H](C)CN([C@@H](C)CO)C3=O)n(C)n1 | -78.0 | -5.3
CC(C)(C)S(=O)N1Cc2cc(C(=O)NCc3ccc4c(c3)OCO4)nc(-c3cccc(-c4cccc(F)c4)c3)c2[C@@H]1CCO (some centres not stated) | -66.8 | 3.1
COc1ccc(-c2ccc(C3[C@@H]4CN(S(=O)(=O)c5cccc(C)c5)C[C@H]3N4)cc2)cc1 (some centres not stated) | -85.8*! | -4.3
C[C@H](CO)N1C[C@H](C)[C@@H](CN(C)C(=O)c2ccc3c(c2)OCO3)Oc2ncc(C#Cc3ccccc3F)cc2C1=O | -58.9 | 3.5
C[C@H](CO)N1C[C@H](C)[C@H](CN(C)Cc2ccccc2)Oc2c(NC(=O)c3nc4ccccc4s3)cccc2C1=O | -25.0 | 2.1
C[C@H]1CN([C@@H](C)CO)C(=O)c2c(c3ccccc3n2C)-c2ccccc2CO[C@H]1CN(C)Cc1ccc(Oc2ccccc2)cc1 | -83.5* | 1.9
O=C(c1cccc(F)c1)N1CC[C@H]2[C@H](CO)Nc3ccc(C#Cc4ccccc4)cc3[C@H]21 | -52.9 | -0.2
Cc1ccc(S(=O)(=O)Nc2ccc3c(c2)C(=O)N([C@H](C)CO)C[C@@H](C)[C@@H](CN(C)C(=O)Nc2cccc4ccccc24)OCCCC[C@@H](C)O3)cc1 | -86.1* | 2.5
CCCN1[C@H](C(=O)N[C@H](C)c2ccccc2)[C@@H](CO)[C@@H]2Cn3c(ccc(-c4ccc(F)cc4)c3=O)[C@@H]21 | -53.3 | 15.7
C[C@@H]1CN([C@H](C)CO)C(=O)Cc2cc(NC(=O)Cn3cnnn3)ccc2O[C@@H]1CN(C)Cc1ccc(C(=O)Nc2ccccc2N)cc1 | -49.1 | 8.1
CCCNC(=O)C[C@@H]1CC[C@@H]2[C@H](COC[C@H](O)CN2C(=O)Nc2ccccc2OC)O1 | -9.1 | ·
C[C@H]1CN([C@@H](C)CO)C(=O)Cc2cc(NC(=O)Nc3ccc4c(c3)OCO4)ccc2O[C@H]1CN(C)CC1CCCCC1 | 8.4 | -18.9
Cc1noc(C)c1S(=O)(=O)Nc1cccc2c1O[C@@H](CN(C)Cc1ccc(C(=O)Nc3ccccc3N)cc1)[C@@H](C)CN([C@@H](C)CO)C2=O | -62.3 | -5.9
SMILES | Pf Dd2 inh | C diff growth
O=C(NC1Cc2ccccc2C1)[C@H]1[C@H](CO)[C@H]2Cn3c(ccc(C4=CCCCC4)c3=O)[C@@H]1N2 | 11.3 | 2.6
COc1ccc2c3c([nH]c2c1)[C@H](CO)N(Cc1ccccc1Cl)CC31CCN(C(C)=O)CC1 | -89.2* | 8.0
COc1ccccc1S(=O)(=O)N(C)C[C@@H]1Oc2cc(C#CCC(C)C)ccc2S(=O)(=O)N([C@H](C)CO)C[C@@H]1C | -85.1*! | 10.1
O=C(CN1CCOCC1)N1CC2(C1)[C@H](c1ccccc1)[C@H](CO)N2Cc1ccc(F)cc1 | -75.7 | 0.6
Cc1noc(C)c1S(=O)(=O)Nc1ccc2c(c1)C(=O)N([C@@H](C)CO)C[C@@H](C)[C@H](CN(C)C(=O)Nc1ccc(C(F)(F)F)cc1)OCCCC[C@H](C)O2 | -31.8 | -1.9
C[C@H](CO)N1C[C@H](C)[C@H](CN(C)Cc2ccc(C(=O)Nc3ccccc3N)cc2)Oc2ccc(NC(=O)c3ccncc3)cc2CC1=O | -49.4 | -0.1
